Test results: PubChem BioAssay (NCATS)
Results filed as inconclusive are left out. Unmarked numbers belong to inactive results. The source made the active and inactive calls. Calls follow the shape of the dose curve; as a rule, active = well fitted curve in the direction sought with a large enough effect; inconclusive = small, poorly fitted or top-dose-only effect, or another doubt; inactive = no such curve, though single readings can be large; an effect the other way counts as inactive or inconclusive.

Assay: Quantitative High-Throughput drug screen in 47 multiple myeloma cell lines against the NCATS MIPE library collection: KHM11_PLB cell viability assay (AID 1918962); also: nearly all actives have a fitted effect of over 35% in size
Settings: KHM11 myeloma cell viability, CellTiter-Glo ATP luminescence, 48 h; series mostly up to 45.8 µM; viability, % of DMSO control: at the top concentration
In short: (§1)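 CellTiter-Glo luminescence (ATP) after 48 h compound exposure, 37C/5% CO2; 500 cells/well; MIPE 4.0 approved/investigational drugs pinned in; DMSO = 100%, media only = 0% viability.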
Potency is read from the fitted curve at half-maximal effect.

SMILES | Potency | viability, % of DMSO control [%]
Oc1c(Cl)cc(Cl)c2cccnc12 | 26.4 µM (active) | 
O=c1cc(O)c(Cl)c[nH]1 |  | 155
CNC1CCCN(c2c(F)cc3c(=O)c(C(=O)O)cn(C4CC4)c3c2OC)C1 (centres undefined) |  | 156
Cc1cccc(N(C)C(=S)Oc2ccc3ccccc3c2)c1 |  | 111

Assay: Quantitative High-Throughput drug screen in 47 multiple myeloma cell lines against the NCATS MIPE library collection: JIM3_ECACC cell viability assay (AID 1918963; also: nearly all actives have a fitted effect of over 35% in size)
Settings: JIM3 myeloma viability, CellTiter-Glo ATP, 48 h; series mostly up to 45.8 µM; viability, percent of control: at the top concentration
In short: as §1

SMILES | Potency | viability, percent of control [%]
Oc1c(Cl)cc(Cl)c2cccnc12 | 9.35 µM (active) | 
Cc1oc(=O)oc1CN1CCN(c2cc3c(cc2F)c(=O)c(C(=O)O)c2n3C(C)S2)CC1 (centres undefined) |  | 116
O=c1cc(O)c(Cl)c[nH]1 |  | 132
CN(C)CCc1c[nH]c2ccc(C[C@H]3COC(=O)N3)cc12 |  | 94.6
COC(=O)Nc1nc2ccc(Sc3ccccc3)cc2[nH]1 | 0.833 µM (active) | 
CC(C)(C)NC(=O)[C@H]1CC[C@H]2[C@@H]3CC[C@H]4NC(=O)C=C[C@]4(C)[C@H]3CC[C@]12C | 4.18 µM (active) | 
CO[C@@]12[C@H](COC(N)=O)C3=C(C(=O)C(C)=C(N)C3=O)N1C[C@@H]1N[C@@H]12 | 26.4 µM (active) | 
CNC1CCCN(c2c(F)cc3c(=O)c(C(=O)O)cn(C4CC4)c3c2OC)C1 (centres undefined) |  | 114
Nc1nc(N)c2nc(CNc3ccc(C(=O)NC(CCC(=O)O)C(=O)O)cc3)cnc2n1 (centres undefined) | 0.0418 µM (active) | 
CC[C@H](NC(C)C)[C@H](O)c1ccc(O)c2[nH]c(=O)ccc12 |  | 119
O=C(O)CSCC(=O)NC1CCSC1=O (centres undefined) |  | 123
COc1ccc(-c2ccc3cc(C(=O)O)ccc3c2)cc1C12CC3CC(CC(C3)C1)C2 |  | 119
Cn1nnc2c(C(N)=O)ncn2c1=O |  | 105
N[C@@H](C(=O)N[C@@H]1C(=O)N2C(C(=O)O)=C(Cl)CS[C@H]12)c1ccccc1 |  | 124
CCC(=O)O[C@]1(C(=O)SCF)[C@H](C)C[C@H]2[C@@H]3C[C@H](F)C4=CC(=O)C=C[C@]4(C)[C@@]3(F)[C@@H](O)C[C@@]21C |  | 112
Nc1ccc(S(=O)(=O)Nc2ccccn2)cc1 |  | 106
Nc1[nH]c(=O)ncc1F |  | 99.8
CN1CCN(c2c(F)cc3c(=O)c(C(=O)O)cn4c3c2OCN4C)CC1 |  | 129
CN(Cc1cc(Br)cc(Br)c1N)C1CCCCC1 |  | 131
Cc1cccc(N(C)C(=S)Oc2ccc3ccccc3c2)c1 |  | 92
OC(Cn1cncn1)(Cn1cncn1)c1ccc(F)cc1F |  | 110
COc1cc([C@@H]2c3cc4c(cc3[C@H](O)[C@H]3COC(=O)[C@H]23)OCO4)cc(OC)c1OC |  | 19.6
Cc1noc(NS(=O)(=O)c2ccc(N)cc2)c1C |  | 106
O=NN(CCCl)C(=O)NC1CCCCC1 |  | 113
COc1c(N2CCNC(C)C2)c(F)cc2c(=O)c(C(=O)O)cn(C3CC3)c12 (centres undefined) |  | 109
COc1cc(NS(=O)(=O)c2ccc(N)cc2)nc(OC)n1 |  | 121
CCOCC(O)COc1ccc(NC(=O)CC[S+](C)C)cc1 (centres undefined) |  | 112

Assay: Quantitative High-Throughput drug screen in 47 multiple myeloma cell lines against the NCATS MIPE library collection: JIM1_ECACC cell viability assay (AID 1918964)
Settings: JIM1 myeloma viability, CellTiter-Glo ATP luminescence, 48 h; series mostly up to 45.8 µM; viability (% of DMSO): at the top concentration
In short: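 Inhibition of cell viability is measured here. Each line was plated at 500 cells per well, treated with MIPE 4.0 drugs, kept 48 hours at 37C, then assayed for ATP content by CellTiter-Glo luminescence.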

SMILES | viability (% of DMSO) [%] | Potency
CCN1CCCC1CNC(=O)c1cc(S(N)(=O)=O)ccc1OC (centres undefined) | 124 | 
Oc1c(Cl)cc(Cl)c2cccnc12 |  | 8.33 µM (active)
Cc1oc(=O)oc1CN1CCN(c2cc3c(cc2F)c(=O)c(C(=O)O)c2n3C(C)S2)CC1 (centres undefined) | 102 | 
O=c1cc(O)c(Cl)c[nH]1 |  | 6.62 µM (active)
COc1ccc2cc3[n+](cc2c1OC)CCc1cc2c(cc1-3)OCO2 |  | 16.6 µM (active)
CN(C)CCc1c[nH]c2ccc(C[C@H]3COC(=O)N3)cc12 | 85.3 | 
COC(=O)Nc1nc2ccc(Sc3ccccc3)cc2[nH]1 |  | 0.833 µM (active)
CC(C)(C)NC(=O)[C@H]1CC[C@H]2[C@@H]3CC[C@H]4NC(=O)C=C[C@]4(C)[C@H]3CC[C@]12C | 81 | 
CNC1CCCN(c2c(F)cc3c(=O)c(C(=O)O)cn(C4CC4)c3c2OC)C1 (centres undefined) | 106 | 
CC[C@H](NC(C)C)[C@H](O)c1ccc(O)c2[nH]c(=O)ccc12 | 138 | 
Cn1nnc2c(C(N)=O)ncn2c1=O | 106 | 
N[C@@H](C(=O)N[C@@H]1C(=O)N2C(C(=O)O)=C(Cl)CS[C@H]12)c1ccccc1 | 110 | 
CCC(=O)O[C@]1(C(=O)SCF)[C@H](C)C[C@H]2[C@@H]3C[C@H](F)C4=CC(=O)C=C[C@]4(C)[C@@]3(F)[C@@H](O)C[C@@]21C | 94.4 | 
Nc1[nH]c(=O)ncc1F | 77.6 | 
COc1cc([C@@H]2c3cc4c(cc3[C@H](O)[C@H]3COC(=O)[C@H]23)OCO4)cc(OC)c1OC | 22.6 | 
O=NN(CCCl)C(=O)NC1CCCCC1 | 101 | 
CN(C)c1ccc(C(=C2C=CC(=[N+](C)C)C=C2)c2ccc(N(C)C)cc2)cc1 |  | 0.105 µM (active)
N=C(N)c1ccc(OCCCCCOc2ccc(C(=N)N)cc2)cc1 | 130 | 

Assay: Quantitative High-Throughput drug screen in 47 multiple myeloma cell lines against the NCATS MIPE library collection: INA6_PLB cell viability assay (AID 1918965; also: nearly all actives have a fitted effect of over 55% in size)
Settings: INA6 myeloma viability, CellTiter-Glo ATP luminescence, 48 h; series mostly up to 45.8 µM; viability (% of control): at the top concentration
In short: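 Myeloma cells (500 per well) were exposed to MIPE 4.0 compounds by pin transfer and incubated 48 hours at 37C, 5% CO2. Viability was read as ATP by CellTiter-Glo luminescence, normalised to DMSO (100%) and media-only (0%) wells.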

SMILES | Potency | viability (% of control) [%]
Oc1c(Cl)cc(Cl)c2cccnc12 | 16.6 µM (active) | 
CCc1c2c(nc3ccc(OC(=O)N4CCC(N5CCCCC5)CC4)cc13)-c1cc3c(c(=O)n1C2)COC(=O)[C@]3(O)CC | 0.469 µM (active) | 
O=C(O)C1CCCN(CCC=C(c2ccccc2)c2ccccc2)C1 (centres undefined) |  | 160
COc1ccc2cc3[n+](cc2c1OC)CCc1cc2c(cc1-3)OCO2 | 6.62 µM (active) | 
CN(C)CCc1c[nH]c2ccc(C[C@H]3COC(=O)N3)cc12 | 13.2 µM (active) | 
COC(=O)Nc1nc2ccc(Sc3ccccc3)cc2[nH]1 | 0.743 µM (active) | 
CC(C)(C)NC(=O)[C@H]1CC[C@H]2[C@@H]3CC[C@H]4NC(=O)C=C[C@]4(C)[C@H]3CC[C@]12C | 0.833 µM (active) | 
CO[C@@]12[C@H](COC(N)=O)C3=C(C(=O)C(C)=C(N)C3=O)N1C[C@@H]1N[C@@H]12 | 20.9 µM (active) | 
COc1ccc(-c2ccc3cc(C(=O)O)ccc3c2)cc1C12CC3CC(CC(C3)C1)C2 |  | 189
N[C@@H](C(=O)N[C@@H]1C(=O)N2C(C(=O)O)=C(Cl)CS[C@H]12)c1ccccc1 |  | 134
Nc1ccc(S(=O)(=O)Nc2ccccn2)cc1 |  | 130
CN1CCN(c2c(F)cc3c(=O)c(C(=O)O)cn4c3c2OCN4C)CC1 |  | 157
Cc1cccc(N(C)C(=S)Oc2ccc3ccccc3c2)c1 |  | 106
OC(Cn1cncn1)(Cn1cncn1)c1ccc(F)cc1F |  | 175
CC[C@H](C)C(=O)O[C@H]1C[C@@H](C)C=C2C=C[C@H](C)[C@H](CC[C@@H]3C[C@@H](O)CC(=O)O3)[C@H]21 | 18.7 µM (active) | 
COc1cc([C@@H]2c3cc4c(cc3[C@H](O)[C@H]3COC(=O)[C@H]23)OCO4)cc(OC)c1OC |  | 6.94
Cc1noc(NS(=O)(=O)c2ccc(N)cc2)c1C |  | 146
COc1cc(NS(=O)(=O)c2ccc(N)cc2)nc(OC)n1 |  | 139
CN(C)c1ccc(C(=C2C=CC(=[N+](C)C)C=C2)c2ccc(N(C)C)cc2)cc1 | 0.0093 µM (active) | 
N=C(N)c1ccc(OCCCCCOc2ccc(C(=N)N)cc2)cc1 | 3.72 µM (active) | 
